# The supplement of paper PMC11732987, “Enantioselective OTUD7B fragment discovery through chemoproteomics screening and high-throughput optimisation” (Communications Chemistry, 2025)
# Values without a mark were called inactive.
# What was measured:
# Experiment in all cases: log2 ratio of Biotin-Ahx-Ub-VS probe labelling (fragment/DMSO); higher = less target engagement (more negative = stronger competition), active = hit call of the paper (q ≤ 0.05, log2 ratio ≤ -1)
# Settings in all cases: compound concentration: 200 uM; treatment time: 3 h
# [1] = target: T1, USP19 (UniProt O94966)
# T1 sequence (whole entry): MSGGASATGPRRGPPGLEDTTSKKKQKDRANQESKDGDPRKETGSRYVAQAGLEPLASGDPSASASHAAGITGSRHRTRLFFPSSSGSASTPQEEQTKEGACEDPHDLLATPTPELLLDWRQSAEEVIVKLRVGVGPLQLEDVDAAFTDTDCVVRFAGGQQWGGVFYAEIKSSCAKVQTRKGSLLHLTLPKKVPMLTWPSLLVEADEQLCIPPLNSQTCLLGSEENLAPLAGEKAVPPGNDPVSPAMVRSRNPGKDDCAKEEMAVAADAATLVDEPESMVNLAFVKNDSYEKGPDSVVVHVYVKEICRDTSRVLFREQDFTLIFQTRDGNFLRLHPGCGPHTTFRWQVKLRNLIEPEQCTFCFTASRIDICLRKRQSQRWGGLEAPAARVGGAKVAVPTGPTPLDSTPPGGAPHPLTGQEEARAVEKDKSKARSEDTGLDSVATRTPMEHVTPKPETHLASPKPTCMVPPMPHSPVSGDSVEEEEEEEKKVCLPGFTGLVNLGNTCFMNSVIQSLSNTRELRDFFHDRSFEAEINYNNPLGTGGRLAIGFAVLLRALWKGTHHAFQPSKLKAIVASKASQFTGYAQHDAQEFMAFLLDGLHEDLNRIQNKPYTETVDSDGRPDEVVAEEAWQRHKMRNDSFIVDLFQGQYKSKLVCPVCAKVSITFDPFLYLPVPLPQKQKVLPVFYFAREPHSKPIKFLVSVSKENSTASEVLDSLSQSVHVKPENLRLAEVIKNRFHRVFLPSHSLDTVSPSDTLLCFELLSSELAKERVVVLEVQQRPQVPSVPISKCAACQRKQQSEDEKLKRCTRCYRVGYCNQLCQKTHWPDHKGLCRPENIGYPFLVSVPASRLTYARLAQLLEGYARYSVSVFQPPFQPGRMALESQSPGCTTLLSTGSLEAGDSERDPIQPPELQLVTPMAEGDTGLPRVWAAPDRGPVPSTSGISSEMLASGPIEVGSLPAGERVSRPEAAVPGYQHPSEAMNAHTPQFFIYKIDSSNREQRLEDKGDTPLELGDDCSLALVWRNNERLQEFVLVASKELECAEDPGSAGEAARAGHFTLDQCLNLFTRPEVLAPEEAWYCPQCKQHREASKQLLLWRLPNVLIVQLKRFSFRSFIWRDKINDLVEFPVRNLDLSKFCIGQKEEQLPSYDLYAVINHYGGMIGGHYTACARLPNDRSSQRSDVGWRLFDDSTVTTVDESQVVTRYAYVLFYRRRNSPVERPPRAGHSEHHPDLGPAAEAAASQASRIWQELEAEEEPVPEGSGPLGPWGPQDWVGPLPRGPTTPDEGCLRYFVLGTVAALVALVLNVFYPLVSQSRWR
# Procedure, shortened: (§1)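 Labelled DUBs from HEK293T lysate were NeutrAvidin-enriched, digested with LysC and trypsin, and run by diaPASEF LC-MS/MS. Before that, each 495 µg sample in Tris/CHAPS/IGEPAL buffer with protease inhibitors was treated in triplicate with fragment at 200 µM or vehicle for 3 h, then with Biotin-Ahx-Ub-VS at 0.5 µM final for 1 h. Values are average log2 ratios of fragment over vehicle by unpaired t-test, based on global-median-normalised Spectronaut label-free quantities from proteins with ≥2 unique peptides.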
# [2] = target: T2, USP22 (UniProt Q9UPT9)
# T2 sequence (whole entry): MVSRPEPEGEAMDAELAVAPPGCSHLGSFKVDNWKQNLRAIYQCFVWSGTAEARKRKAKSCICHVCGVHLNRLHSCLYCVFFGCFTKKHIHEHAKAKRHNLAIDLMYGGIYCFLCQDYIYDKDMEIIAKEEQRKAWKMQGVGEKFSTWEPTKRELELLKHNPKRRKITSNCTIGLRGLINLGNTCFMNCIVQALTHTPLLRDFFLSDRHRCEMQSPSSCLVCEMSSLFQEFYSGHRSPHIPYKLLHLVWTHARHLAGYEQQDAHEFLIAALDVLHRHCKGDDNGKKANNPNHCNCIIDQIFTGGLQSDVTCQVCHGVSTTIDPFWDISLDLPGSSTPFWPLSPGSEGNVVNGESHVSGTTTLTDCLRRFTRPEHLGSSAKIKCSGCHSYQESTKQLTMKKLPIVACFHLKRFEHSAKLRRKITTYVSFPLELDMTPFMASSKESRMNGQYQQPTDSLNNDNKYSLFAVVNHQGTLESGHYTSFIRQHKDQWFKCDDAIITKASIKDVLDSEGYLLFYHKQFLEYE
# Procedure, shortened: as §1
# [3] = target: USP24 (UniProt Q9UPU5)
# Chain of USP24 (Q9UPU5 whole entry): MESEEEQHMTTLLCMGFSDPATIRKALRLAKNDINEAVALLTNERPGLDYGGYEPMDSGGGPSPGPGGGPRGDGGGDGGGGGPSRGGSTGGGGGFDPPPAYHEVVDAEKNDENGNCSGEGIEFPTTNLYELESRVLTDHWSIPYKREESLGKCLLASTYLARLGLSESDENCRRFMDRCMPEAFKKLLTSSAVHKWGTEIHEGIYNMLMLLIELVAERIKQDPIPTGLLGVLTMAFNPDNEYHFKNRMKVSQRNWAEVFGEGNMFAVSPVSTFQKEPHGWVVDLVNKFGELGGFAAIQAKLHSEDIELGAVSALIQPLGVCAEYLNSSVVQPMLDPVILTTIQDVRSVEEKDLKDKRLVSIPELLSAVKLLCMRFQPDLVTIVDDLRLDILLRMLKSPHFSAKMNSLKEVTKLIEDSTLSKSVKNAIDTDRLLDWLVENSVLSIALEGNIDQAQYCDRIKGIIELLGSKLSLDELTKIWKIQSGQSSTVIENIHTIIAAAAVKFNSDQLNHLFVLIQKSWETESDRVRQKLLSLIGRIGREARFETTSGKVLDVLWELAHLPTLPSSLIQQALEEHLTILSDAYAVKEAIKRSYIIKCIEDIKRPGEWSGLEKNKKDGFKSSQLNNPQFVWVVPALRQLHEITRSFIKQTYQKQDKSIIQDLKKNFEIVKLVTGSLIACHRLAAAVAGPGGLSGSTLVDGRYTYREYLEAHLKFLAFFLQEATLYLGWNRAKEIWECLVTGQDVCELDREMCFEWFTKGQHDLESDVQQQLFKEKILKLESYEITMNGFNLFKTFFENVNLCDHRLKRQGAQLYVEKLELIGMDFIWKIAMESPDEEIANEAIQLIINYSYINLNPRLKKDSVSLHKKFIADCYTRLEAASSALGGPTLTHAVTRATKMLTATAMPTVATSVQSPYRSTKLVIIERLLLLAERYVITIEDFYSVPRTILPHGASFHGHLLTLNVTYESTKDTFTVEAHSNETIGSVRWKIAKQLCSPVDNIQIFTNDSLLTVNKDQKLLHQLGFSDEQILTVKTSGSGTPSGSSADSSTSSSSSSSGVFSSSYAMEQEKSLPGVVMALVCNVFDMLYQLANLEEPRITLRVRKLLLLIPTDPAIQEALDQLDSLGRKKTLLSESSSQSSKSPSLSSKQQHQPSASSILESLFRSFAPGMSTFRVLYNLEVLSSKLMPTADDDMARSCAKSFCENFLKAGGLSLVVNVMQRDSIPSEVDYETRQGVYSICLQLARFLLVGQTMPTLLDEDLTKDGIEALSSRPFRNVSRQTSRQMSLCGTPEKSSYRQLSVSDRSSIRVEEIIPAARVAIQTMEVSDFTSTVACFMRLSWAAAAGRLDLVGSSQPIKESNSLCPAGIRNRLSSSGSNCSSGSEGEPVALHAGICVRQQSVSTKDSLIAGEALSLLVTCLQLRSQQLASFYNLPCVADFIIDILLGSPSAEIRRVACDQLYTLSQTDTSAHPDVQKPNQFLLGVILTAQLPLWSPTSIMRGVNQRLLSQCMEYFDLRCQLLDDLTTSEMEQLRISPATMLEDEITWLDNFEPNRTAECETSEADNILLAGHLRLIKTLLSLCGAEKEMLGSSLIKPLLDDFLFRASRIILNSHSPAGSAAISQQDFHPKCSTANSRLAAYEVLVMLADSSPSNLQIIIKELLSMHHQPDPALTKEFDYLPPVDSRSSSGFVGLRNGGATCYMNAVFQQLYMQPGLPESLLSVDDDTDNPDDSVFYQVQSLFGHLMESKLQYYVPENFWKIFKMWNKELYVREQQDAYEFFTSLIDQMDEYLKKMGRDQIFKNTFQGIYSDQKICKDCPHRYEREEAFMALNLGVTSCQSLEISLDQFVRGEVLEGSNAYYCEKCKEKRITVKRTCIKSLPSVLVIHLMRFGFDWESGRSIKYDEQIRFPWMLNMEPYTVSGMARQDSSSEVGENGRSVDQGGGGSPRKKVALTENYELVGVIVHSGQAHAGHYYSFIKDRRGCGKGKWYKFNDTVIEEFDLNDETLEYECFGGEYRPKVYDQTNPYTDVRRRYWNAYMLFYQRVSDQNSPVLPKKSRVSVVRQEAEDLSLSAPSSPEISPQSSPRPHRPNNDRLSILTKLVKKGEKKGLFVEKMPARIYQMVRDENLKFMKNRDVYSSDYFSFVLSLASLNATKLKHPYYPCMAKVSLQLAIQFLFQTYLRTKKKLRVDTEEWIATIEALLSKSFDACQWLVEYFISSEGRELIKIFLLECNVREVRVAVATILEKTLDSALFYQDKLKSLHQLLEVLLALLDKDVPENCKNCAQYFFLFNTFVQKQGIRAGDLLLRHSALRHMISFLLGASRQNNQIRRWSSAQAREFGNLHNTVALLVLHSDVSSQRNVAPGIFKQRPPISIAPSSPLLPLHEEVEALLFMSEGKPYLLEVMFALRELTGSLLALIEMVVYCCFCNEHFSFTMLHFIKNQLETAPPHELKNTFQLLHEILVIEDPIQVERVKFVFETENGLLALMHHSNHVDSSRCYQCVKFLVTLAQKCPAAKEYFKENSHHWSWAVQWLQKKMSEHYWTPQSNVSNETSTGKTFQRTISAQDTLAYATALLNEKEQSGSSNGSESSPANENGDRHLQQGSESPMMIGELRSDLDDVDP
# Procedure, shortened: as §1
# [4] = target: T3, USP25 (UniProt Q9UHP3)
# T3 sequence (whole entry): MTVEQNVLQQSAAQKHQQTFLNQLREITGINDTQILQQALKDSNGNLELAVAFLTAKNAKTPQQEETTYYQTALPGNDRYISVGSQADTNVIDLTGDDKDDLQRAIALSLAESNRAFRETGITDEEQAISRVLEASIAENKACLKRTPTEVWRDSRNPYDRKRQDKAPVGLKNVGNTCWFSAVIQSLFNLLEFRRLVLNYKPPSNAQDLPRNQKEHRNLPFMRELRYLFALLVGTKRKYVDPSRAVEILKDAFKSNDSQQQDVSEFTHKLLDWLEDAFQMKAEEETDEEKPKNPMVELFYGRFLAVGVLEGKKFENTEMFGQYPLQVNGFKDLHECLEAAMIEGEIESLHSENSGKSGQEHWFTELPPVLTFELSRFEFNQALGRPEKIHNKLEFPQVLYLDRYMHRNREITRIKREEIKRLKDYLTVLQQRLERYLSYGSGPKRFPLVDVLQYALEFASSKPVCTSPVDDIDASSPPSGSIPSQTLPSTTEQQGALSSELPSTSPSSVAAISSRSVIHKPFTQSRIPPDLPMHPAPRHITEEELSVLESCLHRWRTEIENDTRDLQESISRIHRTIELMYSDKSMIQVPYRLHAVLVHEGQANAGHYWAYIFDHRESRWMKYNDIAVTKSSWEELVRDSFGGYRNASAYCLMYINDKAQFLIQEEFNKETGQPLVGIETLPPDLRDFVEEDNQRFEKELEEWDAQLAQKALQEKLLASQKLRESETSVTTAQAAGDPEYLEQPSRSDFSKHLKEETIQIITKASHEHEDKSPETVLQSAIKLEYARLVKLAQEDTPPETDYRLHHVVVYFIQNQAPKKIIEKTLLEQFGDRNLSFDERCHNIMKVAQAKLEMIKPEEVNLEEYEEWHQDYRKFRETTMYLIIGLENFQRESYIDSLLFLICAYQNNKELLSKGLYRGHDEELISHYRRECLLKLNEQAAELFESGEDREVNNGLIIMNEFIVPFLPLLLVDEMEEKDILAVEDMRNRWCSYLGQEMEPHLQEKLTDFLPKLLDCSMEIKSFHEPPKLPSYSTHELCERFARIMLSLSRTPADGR
# Procedure, shortened: as §1
# [5] = target: T4, USP28 (UniProt Q96RU2)
# T4 sequence (whole entry): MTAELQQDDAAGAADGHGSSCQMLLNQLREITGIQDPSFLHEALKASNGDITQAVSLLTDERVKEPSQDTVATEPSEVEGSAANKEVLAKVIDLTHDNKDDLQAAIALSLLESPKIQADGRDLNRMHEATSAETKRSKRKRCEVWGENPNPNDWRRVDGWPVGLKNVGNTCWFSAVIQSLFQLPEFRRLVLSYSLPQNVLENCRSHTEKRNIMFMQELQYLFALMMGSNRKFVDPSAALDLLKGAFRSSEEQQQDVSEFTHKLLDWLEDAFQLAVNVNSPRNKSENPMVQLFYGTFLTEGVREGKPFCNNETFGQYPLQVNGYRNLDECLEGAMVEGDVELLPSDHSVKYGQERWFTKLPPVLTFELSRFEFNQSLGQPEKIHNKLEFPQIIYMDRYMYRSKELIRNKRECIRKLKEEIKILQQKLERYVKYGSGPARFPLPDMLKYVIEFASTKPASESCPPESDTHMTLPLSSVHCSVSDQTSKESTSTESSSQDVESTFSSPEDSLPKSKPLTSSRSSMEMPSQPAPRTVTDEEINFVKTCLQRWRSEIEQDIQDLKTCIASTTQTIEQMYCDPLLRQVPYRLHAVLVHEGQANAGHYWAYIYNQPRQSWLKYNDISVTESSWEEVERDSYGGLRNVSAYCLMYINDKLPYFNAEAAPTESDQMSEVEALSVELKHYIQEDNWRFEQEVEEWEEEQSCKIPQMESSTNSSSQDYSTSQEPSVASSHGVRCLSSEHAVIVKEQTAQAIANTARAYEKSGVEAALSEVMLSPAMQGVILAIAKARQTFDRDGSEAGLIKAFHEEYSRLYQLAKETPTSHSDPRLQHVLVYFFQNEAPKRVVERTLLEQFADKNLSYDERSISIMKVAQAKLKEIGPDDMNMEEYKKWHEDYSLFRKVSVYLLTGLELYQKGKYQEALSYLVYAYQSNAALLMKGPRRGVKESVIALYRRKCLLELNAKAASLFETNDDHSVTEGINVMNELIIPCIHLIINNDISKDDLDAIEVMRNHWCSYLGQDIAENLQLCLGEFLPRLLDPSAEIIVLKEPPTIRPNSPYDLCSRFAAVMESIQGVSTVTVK
# Procedure, shortened: as §1
structure (smiles),measurement,setting,value
O=C(CCl)N[C@H]1CC[C@@H](CO)CC1,log2 ratio of Biotin-Ahx-Ub-VS probe labelling,[1],-0.828
same,log2 ratio of Biotin-Ahx-Ub-VS probe labelling,[2],-0.256
same,log2 ratio of Biotin-Ahx-Ub-VS probe labelling,[3],-1.05 (active)
same,log2 ratio of Biotin-Ahx-Ub-VS probe labelling,[4],-0.739
same,log2 ratio of Biotin-Ahx-Ub-VS probe labelling,[5],-1.09 (active)
